# ELG1 genotoxic: induces genotoxicity in HEK293T cells with luciferase-tagged ELG1; HEK293T ELG1-luciferase reporter, luminescence, 16 h; Potency, µM (doses to about 46 µM), for inactives: top-dose activity change, positive = activation, usual class: activators; 1.3% of 330,000 active; note: % of control where 0% means no effect; nearly all actives have a fitted effect of over 60% in size
#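 After overnight (16 hr) compound treatment at 37 °C, ELG1-luciferase HEK293T cells were lysed with ONE-Glo; luminescence quantified 30 min later at room temperature.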
# NPC1 promoter act: activates the NPC1 promoter. Huh7 NPC1 promoter luciferase reporter, 24 h. 2.4% of 320,000 active. Potency, µM (doses to about 9.22 µM), without a hit: at the top dose activation, most hits filed as activators; note: % of control where 0% means no effect; nearly all actives have a fitted effect of over 60% in size
#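 Cells: Huh7 expressing luciferase under the NPC1 promoter, 1500/well. Seeded 2 h, compound added, incubated 24 h at 37 °C. Luciferase reagent, 10 min ambient, then luminescence.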
# ELG1 repair inh: ELG1-dependent DNA repair inhibition. Potency, µM (titrated, usually from 46.1 µM), for the others: at the top dose activity change, negative = inhibition, usual class: inhibitors. 2.3% of 330,000 active. HEK293T ELG1-luciferase reporter, luminescence, 16 h; DNA damage induced by 5-fluorouridine. AID 504467; note: % is set by controls: 0 for no effect and ±100 for the full control effect; nearly all actives have a fitted effect of over 55% in size
#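 Luminescence from the luciferase reporter, measured 30 min after ONE-Glo reagent at room temperature, was the read-out. Beforehand, 2,000 cells per well were exposed for 16 hr at 37 °C to 5-fluorouridine together with compound or vehicle.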
# Rab9 prom act: activators of Rab9 promoter; Huh7 Rab9 promoter-luciferase reporter, luminescence, 24 h; Potency, µM (doses to about 9.22 µM), without a hit: at the top dose activation, negative = inhibition, actives largely listed as activators; 2.8% of 320,000 active; AID 485297; note: % of control where 0% means no effect; nearly all actives have a fitted effect of over 60% in size
#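 Quantitative HTS format; Huh7 Rab9-luciferase reporter cells (1500/well) receive compound 2 h post-plating, incubate 24 h at 37 °C, then get luciferase reagent for 10 min before luminescence reading.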
# SMN2 splice up: increases expression of the SMN2 splice variant; AID 1458; 2.8% of 210,000 active; Potency, µM (top dose mostly 46.1 µM), inactives show at the top dose activity change, positive = activation, actives largely listed as activators; HEK293 SMN2-luciferase splicing reporter, luminescence, 30-36 h; note: % of control where 0% means no effect; nearly all actives have a fitted effect of over 55% in size
#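 HEK293 cells carry an SMN2 […]–luciferase reporter in which exon 7 inclusion puts luciferase in frame. Cells were plated 10-12 h before compound addition, then incubated 30-36 h at 37C. ONE-Glo luminescence was read; sodium butyrate at 4.5 mM final served as control.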
# FLuc modulator: inhibits or activates purified firefly luciferase, miR-21 counter-screen. P08659. purified FLuc, Km substrates, luminescence inhibition. Potency, µM (highest dose often 57.5 µM), without a hit: at the highest dose activity change, negative = inhibition, actives largely listed as inhibitors. 6.9% of 360,000 active. AID 588342;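 note: plate controls were vehicle for no effect and reference inhibitor for full effect; nearly all actives have a fitted effect of over 55% in size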
#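 Purified P. pyralis luciferase, 10 nM final, with Km-level 10 uM D-luciferin and 10 uM ATP in 50 mM Tris acetate pH 7.5, 10 mM Mg acetate, 0.01% Tween-20, 0.05% BSA; 6-point qHTS titration about 60 µM downward; luminescence read.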
# ELG1 FLuc counter: luciferase inhibition in cell-free luciferin readout for ELG1 hits; shares compounds with ELG1 repair inh; cell-free firefly luciferase luminescence counter-screen, ViewLux; Potency, µM (doses to about 46.1 µM), without a hit: at the highest dose activity change, negative = inhibition, hits mostly inhibitors; 3% of 350 active; AID 624247; note: % is set by controls: 0 for no effect and ±100 for the full control effect
# ELG1 Luc conf: inhibits ELG1-dependent DNA repair in HEK293T cells, confirmed. shares compounds with ELG1 repair inh. Potency, µM (doses to about 46.1 µM), for the others: at the highest dose activity change, negative = inhibition, most hits filed as inhibitors. HEK293T ELG1-luciferase levels, luminescence; cells co-treated with 5-fluorouridine. 68% of 670 active; note: % is set by controls: 0 for no effect and ±100 for the full control effect; nearly all actives have a fitted effect of over 55% in size
# ELG1-Luc MMS: confirmation of human ELG1 repair inhibitors, MMS stimulated. shares compounds with ELG1 repair inh. HEK293T luciferase-tagged ELG1 level, MMS stimulated. Potency, µM (doses to about 46.1 µM), inactives show at the highest dose activity change, negative = inhibition, actives largely listed as inhibitors. 53% of 670 active; note: % is set by controls: 0 for no effect and ±100 for the full control effect; nearly all actives have a fitted effect of over 60% in size
# ELG1 5FU viab: confirmation of ELG1 repair inhibitors: viability with 5FU; shares compounds with ELG1 repair inh; 670 tested, under 10 active; cell viability with 5-FU, ELG1-dependent repair; Potency, µM (doses to about 46.1 µM), inactives show top-dose activity change, negative = viability loss, usual class: cytotoxic; AID 624250;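 note: ELG1-luc HEK293T cells cotreated with 5-fluorouridine at 10 µM final; viability measured 16 h after compound addition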
# ELG1 MMS viab: confirmation of ELG1 repair inhibitors: viability with MMS; shares compounds with ELG1 repair inh; Cell viability with MMS, ELG1-dependent DNA repair; Potency, µM (top dose mostly 46.1 µM), for the others: at the highest dose activity change, negative = viability loss, actives largely listed as cytotoxic; 33% of 670 active;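 note: ELG1-luc HEK293T cells co-treated with 10 µM MMS; viability read 16 h after compound addition; % is set by controls: 0 for no effect and ±100 for the full control effect; nearly all actives have a fitted effect of over 60% in size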
# Cell viab unstim: counter-screen for ELG1 repair inhibitors: unstimulated cell viability. shares compounds with ELG1 repair inh. cell viability counter-screen, unstimulated, luminescence. Potency, µM (top dose mostly 45.9 µM), without a hit: at the highest dose activity change, negative = loss of viability, actives largely listed as cytotoxic. 8% of 900 active;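 note: compound exposure lasted 16 hours before reading; % is set by controls: 0 for no effect and ±100 for the full control effect; nearly all actives have a fitted effect of over 55% in size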
# FLuc biochem: counter-screen for ELG1 repair inhibitors: firefly luciferase inhibition; shares compounds with ELG1 repair inh; purified firefly luciferase, luminescence counter-screen; Potency, µM (highest dose often 57.5 µM), for the others: top-dose activity, negative = inhibition, actives largely listed as inhibitors; 10% of 350 active; AID 624253; note: % is set by controls: 0 for no effect and ±100 for the full control effect
# The depositor's hits bear a star; u = inconclusive; x = no result given. The list is not random: actives were taken first. Their share in the collection is about 9.2%. Calls come from the whole dose curve; as a rule, active = well fitted curve in the direction sought with a large enough effect; inconclusive = small, poorly fitted or top-dose-only effect, or another doubt; inactive = no such curve, though single readings can be large; an effect the other way counts as inactive or inconclusive. Potency is the fitted concentration of half-maximal effect.
SMILES,ELG1 genotoxic,NPC1 promoter act,ELG1 repair inh,Rab9 prom act,SMN2 splice up,FLuc modulator,ELG1 FLuc counter,ELG1 Luc conf,ELG1-Luc MMS,ELG1 5FU viab,ELG1 MMS viab,Cell viab unstim,FLuc biochem
CCC1OC2(C)C(O)C(/C=C/C=C/C=C/c3oc(=O)cc(OC)c3C)OC1(C)C2OC(C)=O (configuration not stated),x,x,x,x,x,x,u,2.2µM*,0.2µM*,-1%,0.16µM*,u,-9%
C=C1C(=O)O[C@@H]2C[C@@H](C)[C@@H]3C=CC(=O)[C@@]3(C)[C@@H](O)[C@H]12,x,-57%,4.1µM*,-49%,-46%,1%,u,u,0.0045µM*,u,0.0056µM*,2.8µM*,7.3µM*
O=C(Nc1cccc(C(F)(F)F)c1)C1CCCN1S(=O)(=O)c1cccc2nsnc12 (configuration not stated),x,x,x,x,-62%,-1%,x,x,x,x,x,x,x
NC(=S)c1cn(C2OC(CO)C(O)C2O)c2ncnc(N)c12 (configuration not stated),-14%,-44%,0.41µM*,-52%,x,-6%,u,0.16µM*,0.32µM*,-3%,2µM*,u,0%
C[C@@H]1O[C@@H](O[C@H]2C[C@@H](O)[C@]3(CO)[C@H]4[C@H](O)C[C@]5(C)[C@@H](C6COC(=O)C6)CC[C@]5(O)[C@@H]4CC[C@]3(O)C2)[C@H](O)[C@H](O)[C@H]1O (some centres not stated),-22%,-45%,1.5µM*,-37%,0.79µM*,5%,u,2.5µM*,1.6µM*,u,3.2µM*,u,3%
O=C(Nc1cc(C(F)(F)F)cc(C(F)(F)F)c1)c1cc(Cl)ccc1O,x,x,x,x,x,x,u,0.71µM*,0.35µM*,u,0.4µM*,u,-9%
CN[C@@H]1C[C@@]2(C)O[C@@H]([C@@H]1OC)n1c3ccccc3c3c4c(c5c6ccccc6n2c5c31)C(=O)NC4,x,x,x,x,x,x,0.71µM*,0.5µM*,0.32µM*,11µM*,1µM*,5µM*,1%

# Bioassay records from PubChem BioAssay.
